PubChem BioAssay (NCATS)
Results filed as inconclusive are left out. The source made the active and inactive calls. Unless noted, calls come from the whole dose curve; as a rule, active = well fitted curve in the direction sought with a large enough effect; inconclusive = small, poorly fitted or top-dose-only effect, or another doubt; inactive = no such curve, though single readings can be large; an effect the other way counts as inactive or inconclusive.

Tests used:
[1] = target: Lysosomal acid glucosylceramidase (Homo sapiens) (UniProt P04062); experiment: Glucocerebrosidase-p2 (AID 348; in the data active = potency below about 10 µM; note: potency is the fitted concentration of half-maximal effect); settings: purified GBA, blue fluorogenic substrate, 40 min
Lysosomal acid glucosylceramidase (Homo sapiens), sequence (P04062 whole entry, looked up): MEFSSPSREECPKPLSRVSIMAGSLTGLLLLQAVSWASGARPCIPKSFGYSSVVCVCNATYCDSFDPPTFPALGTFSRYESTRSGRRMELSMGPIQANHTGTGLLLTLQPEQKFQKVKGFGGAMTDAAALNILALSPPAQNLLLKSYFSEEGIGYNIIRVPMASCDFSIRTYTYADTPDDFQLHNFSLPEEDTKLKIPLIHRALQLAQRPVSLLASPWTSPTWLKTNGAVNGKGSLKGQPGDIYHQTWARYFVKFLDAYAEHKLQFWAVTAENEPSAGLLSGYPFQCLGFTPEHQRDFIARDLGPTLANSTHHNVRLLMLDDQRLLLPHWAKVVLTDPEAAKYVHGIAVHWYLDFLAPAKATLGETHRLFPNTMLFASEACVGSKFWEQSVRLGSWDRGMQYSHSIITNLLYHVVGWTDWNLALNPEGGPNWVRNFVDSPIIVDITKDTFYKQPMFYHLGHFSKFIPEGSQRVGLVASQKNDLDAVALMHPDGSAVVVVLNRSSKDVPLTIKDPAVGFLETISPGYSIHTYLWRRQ
Method in brief: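 Compounds titrated from 0.6 nM upwards against 0.2 nM enzyme in pH 5.9 citric acid/KH2PO4, taurocholate, tween-20; blue fluorogenic substrate 80 uM, 40 min room temperature, stopped and read Ex 365/Em 440 for AC50.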

[2] = AP1 Signaling Pathway (AID 357; active = well fitted curve in either direction with a large enough effect, not every such curve was filed as active;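 note: ME-180 reporter cells stimulated with EGF at its EC50 level; % is set by controls: 0 for no effect and ±100 for the full control effect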); settings: ME-180 AP-1-bla reporter, EGF-induced, beta-lactamase ratio, 5 h; at 7.69 µM (top of the series) unless noted
Method in brief: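 A ratiometric CCF4 readout (405 nm excitation; 460 and 530 nm emission) quantified AP-1-driven beta-lactamase in ME-180 cells after 5 h with compound and EC50 EGF; AC50 values were derived for activators and inhibitors.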

[3] = target: Cytochrome P450 1A2 (Homo sapiens) (UniProt P05177); experiment: p450-cyp1a2 (AID 410; calls by dose curve; note: potency is the fitted concentration of half-maximal effect); settings: recombinant CYP1A2, luciferin-ME demethylation, luminescence; series mostly up to 57 µM
Cytochrome P450 1A2 (Homo sapiens), sequence (P05177 whole entry, looked up): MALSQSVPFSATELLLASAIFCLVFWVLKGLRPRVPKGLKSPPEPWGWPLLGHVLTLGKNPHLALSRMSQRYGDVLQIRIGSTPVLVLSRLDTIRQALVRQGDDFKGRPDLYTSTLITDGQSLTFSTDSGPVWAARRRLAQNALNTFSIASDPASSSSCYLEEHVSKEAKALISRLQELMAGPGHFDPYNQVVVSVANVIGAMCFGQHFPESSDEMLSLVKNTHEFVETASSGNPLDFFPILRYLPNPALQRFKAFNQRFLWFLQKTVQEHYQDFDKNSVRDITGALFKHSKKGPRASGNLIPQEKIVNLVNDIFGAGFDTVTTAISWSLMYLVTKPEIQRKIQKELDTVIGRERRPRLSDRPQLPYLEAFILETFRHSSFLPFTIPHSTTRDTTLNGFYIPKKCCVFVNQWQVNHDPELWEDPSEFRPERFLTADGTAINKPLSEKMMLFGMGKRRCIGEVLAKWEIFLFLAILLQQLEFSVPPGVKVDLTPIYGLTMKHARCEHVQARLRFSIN
Method in brief: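 Luminescent readout of luciferin formed from Luciferin-ME by human CYP1A2; data normalized against complete inhibition by 57 uM furafylline. Enzyme 20nM, substrate 100uM at Km, 100mM KPO4 buffer, 60 min reaction at room temperature.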

[4] = NFAT Signaling Pathway (AID 444; active = well fitted curve in either direction with a large enough effect, not every such curve was filed as active;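 note: carbachol stimulus at about its EC50 of 1 µM final; % is set by controls: 0 for no effect and ±100 for the full control effect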); settings: Jurkat NFAT-bla M1, carbachol, beta-lactamase ratio, 5 h; at 7.69 µM (top of the series) unless noted
Method in brief: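 Read-out: CCF4 FRET ratio (460 nm/530 nm) after 1 h RT dye loading, used for %activity and AC50 from titration series. Cells: Jurkat NFAT-β-lactamase/M1 line, treated with compound plus 1 uM carbachol for 5 h, 37 °C.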

[5] = Stat Signaling Pathway (AID 446; active = well fitted curve in either direction with a large enough effect, not every such curve was filed as active;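 note: ME-180 cervical cancer cells given 40 pM IL-6 alongside compound; SIE-controlled beta-lactamase reporter measured as 460/530 nm FRET emission ratio; % is set by controls: 0 for no effect and ±100 for the full control effect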); settings: ME-180 SIE beta-lactamase reporter, IL-6 stimulated, 5 h; at 7.69 µM (top of the series) unless noted
Method in brief: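 Screening format detects activators and inhibitors alike: ME-180 SIE-bla cells stimulated at 40 pM IL-6 for 5 hrs with compound, then dual-emission beta-lactamase read at 405 nm excitation.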

[6] = target: Glucocorticoid receptor (Homo sapiens) (UniProt P04150); experiment: GR-GFP Redistribution (AID 450;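 active = compounds whose dose series gives a full or clear partial fitted curve of increased nuclear translocation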; note: potency is the fitted concentration of half-maximal effect); settings: U2OS GR-GFP nuclear translocation, laser cytometry, 2 h
Glucocorticoid receptor (Homo sapiens), sequence (P04150 whole entry, looked up, the tested form may be a part): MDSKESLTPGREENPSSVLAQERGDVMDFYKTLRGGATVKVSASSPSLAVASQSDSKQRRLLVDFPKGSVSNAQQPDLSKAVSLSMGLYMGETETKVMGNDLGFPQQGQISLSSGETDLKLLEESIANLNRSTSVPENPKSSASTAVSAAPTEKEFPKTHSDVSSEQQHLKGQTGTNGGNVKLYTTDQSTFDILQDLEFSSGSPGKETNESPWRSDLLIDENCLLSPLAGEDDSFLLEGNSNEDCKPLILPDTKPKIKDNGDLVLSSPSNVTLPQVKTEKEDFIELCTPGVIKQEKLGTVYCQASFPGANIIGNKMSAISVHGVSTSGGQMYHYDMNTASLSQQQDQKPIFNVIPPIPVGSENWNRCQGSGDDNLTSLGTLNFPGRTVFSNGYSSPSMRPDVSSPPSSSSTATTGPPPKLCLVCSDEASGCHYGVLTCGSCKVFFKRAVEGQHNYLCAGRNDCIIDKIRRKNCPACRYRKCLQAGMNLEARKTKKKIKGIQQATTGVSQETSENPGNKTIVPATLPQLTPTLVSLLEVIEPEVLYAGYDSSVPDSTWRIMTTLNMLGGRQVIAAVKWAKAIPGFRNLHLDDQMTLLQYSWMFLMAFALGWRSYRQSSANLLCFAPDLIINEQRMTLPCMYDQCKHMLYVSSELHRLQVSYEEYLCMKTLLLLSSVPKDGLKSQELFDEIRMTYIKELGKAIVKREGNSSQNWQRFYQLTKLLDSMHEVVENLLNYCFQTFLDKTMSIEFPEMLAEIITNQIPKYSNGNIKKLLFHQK

[7] = target: Glucocorticoid receptor (Homo sapiens) (UniProt P04150); experiment: GR-EFC Redistribution (AID 451; calls by dose curve; note: potency is the fitted concentration of half-maximal effect); settings: CHO-K1 GR-EFC translocation, beta-gal luminescence, 2 h
Method in brief: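 Translocation of GR-ED fusion to nuclear EA restores b-gal, read by luminescence after 1 h room-temperature detection. Engineered CHO-K1 biosensor cells, 1,000/well, exposed 2 h at 37 C to titrations up to 46 uM final.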

[8] = target: Mitogen-activated protein kinase 10 (Mus musculus) (UniProt Q61831); experiment: JNK3 AlphaScreen Assay (AID 530; active = well fitted curve in either direction with a large enough effect, not every such curve was filed as active;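 note: kinase came from lysate of stimulated human HepG2 cells; signal reports phosphorylation of biotinylated GST-cJun 1-79 at Ser73 with 10 µM ATP; % is set by controls: 0 for no effect and ±100 for the full control effect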); settings: JNK3 lysate, c-Jun phosphorylation; series mostly up to 57.1 µM
Method in brief: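 Compound titrations were preincubated 15 minutes at room temperature with substrate, antibody and pre-activated JNK3-containing HepG2 lysate. Reactions were started with 10 uM ATP and stopped with EDTA-containing bead buffer for AlphaScreen detection.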

[9] = target: 3',5'-cyclic-AMP phosphodiesterase 4B (Homo sapiens) (UniProt Q07343); experiment: qHTS Assay for Inhibitors of PDE-IV (AID 607; active = well fitted activation curve with a large enough effect in the main read-out, with a control signal flat, not every such curve was filed as active; note: % of control where 0% means no effect); settings: HEK293 ACTOne CNG channel cells, membrane potential fluorescence; series mostly up to 22.9 µM
3',5'-cyclic-AMP phosphodiesterase 4B (Homo sapiens), sequence (Q07343 whole entry, looked up): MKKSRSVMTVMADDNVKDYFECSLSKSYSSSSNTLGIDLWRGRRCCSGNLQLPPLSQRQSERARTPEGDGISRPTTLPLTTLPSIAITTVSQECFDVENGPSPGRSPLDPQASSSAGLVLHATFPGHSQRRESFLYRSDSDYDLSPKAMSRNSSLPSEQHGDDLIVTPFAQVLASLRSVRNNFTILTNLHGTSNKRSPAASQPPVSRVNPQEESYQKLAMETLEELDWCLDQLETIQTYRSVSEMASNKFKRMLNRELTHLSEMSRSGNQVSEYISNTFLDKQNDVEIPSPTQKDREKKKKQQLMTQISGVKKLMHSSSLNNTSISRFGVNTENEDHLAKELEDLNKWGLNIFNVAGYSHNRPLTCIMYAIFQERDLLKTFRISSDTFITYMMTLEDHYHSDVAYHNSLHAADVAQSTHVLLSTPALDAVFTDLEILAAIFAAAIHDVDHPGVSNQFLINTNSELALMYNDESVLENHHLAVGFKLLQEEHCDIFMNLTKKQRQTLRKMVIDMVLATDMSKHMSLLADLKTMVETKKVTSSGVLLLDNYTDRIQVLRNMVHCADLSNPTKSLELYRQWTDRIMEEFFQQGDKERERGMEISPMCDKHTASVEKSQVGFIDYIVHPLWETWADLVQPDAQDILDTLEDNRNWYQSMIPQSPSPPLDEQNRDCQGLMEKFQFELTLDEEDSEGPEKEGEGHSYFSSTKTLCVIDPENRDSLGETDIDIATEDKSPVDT
Method in brief: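 The readout is membrane depolarisation from a cAMP-sensing CNG channel, detected with a potential dye at ex 535/em 590. Cells were HEK293-derived (endogenous PDE-IV) at 1000 cells/well, titrated up to 22.9 uM final.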

[10] = qHTS Assay for Identification of Small Molecule Agonists for Hypoxia Response Element Signaling Pathway (AID 914; active = well fitted activation curve with a large enough effect in the signal ratio, with a control signal flat, not every such curve was filed as active; the % refers to the signal ratio; note: potency is the fitted concentration of half-maximal effect; for activation: % of control where 0% means no effect); settings: ME-180 (cervical carcinoma) HRE-bla reporter, beta-lactamase ratio, CoCl2, 17 h; activation: stronger effect = higher value
Method in brief: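 HRE-bla ME-180 cells, overnight plating in Opti-MEM with 0.5% dialyzed FBS; cpd titration + EC50 CoCl2, 17 h, 37 degrees Celsius; CCF4 2.5 h RT; 460/530 nm ratio; AC50.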

[11] = qHTS Assay for Lipid Storage Modulators (AID 1519; calls by dose curve); settings: Drosophila S3 cells, BODIPY lipid droplet/cell ratio, laser cytometry, cells loaded with oleic acid; for activity change, negative = inhibition: at 57.5 µM (top of the series)
Method in brief: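 Cells seeded at 5,000 per well were treated with compounds over a concentration series and loaded with oleic acid (400 uM, as added). Lipid droplet fluorescence (488 nm excitation, 500-530 nm channel) was read by laser-scanning cytometry and normalized to 20 uM Triacsin C.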

[12] = target: Dual specificity protein kinase CLK4 (Homo sapiens) (UniProt Q9HAZ1); experiment: qHTS Assay for Inhibitors of CDC-like Kinase 4 (ADP-FP Assay) (AID 1795); settings: Transcreener ADP fluorescence polarization; series mostly up to 50 µM;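 note: recombinant human CLK4 phosphorylating RS repeat peptide at 1 µM ATP; % is set by controls: 0 for no effect and ±100 for the full control effect; nearly all actives have a fitted effect of over 60% in size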
Dual specificity protein kinase CLK4 (Homo sapiens), sequence (Q9HAZ1 whole entry, looked up): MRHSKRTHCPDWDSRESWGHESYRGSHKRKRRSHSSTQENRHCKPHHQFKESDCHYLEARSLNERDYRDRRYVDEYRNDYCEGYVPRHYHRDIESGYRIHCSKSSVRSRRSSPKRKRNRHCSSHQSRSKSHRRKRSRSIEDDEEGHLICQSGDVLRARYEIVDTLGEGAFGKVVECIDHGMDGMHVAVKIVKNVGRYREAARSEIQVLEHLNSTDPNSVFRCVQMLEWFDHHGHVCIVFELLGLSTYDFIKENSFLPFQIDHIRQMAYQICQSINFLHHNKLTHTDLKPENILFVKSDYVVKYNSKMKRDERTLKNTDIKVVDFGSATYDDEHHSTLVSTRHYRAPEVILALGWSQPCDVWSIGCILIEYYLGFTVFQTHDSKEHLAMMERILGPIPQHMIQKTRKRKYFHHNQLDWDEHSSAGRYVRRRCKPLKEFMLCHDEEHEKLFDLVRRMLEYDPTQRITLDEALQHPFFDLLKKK
Method in brief: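 Kinase activity was followed as ADP output, converted from fluorescence polarization with a calibration curve. Reactions ran one hour at low ATP (1 uM) with RS peptide substrate.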

[13] = target: Ubiquitin carboxyl-terminal hydrolase 1 (Homo sapiens) (UniProt O94782); experiment: Inhibitors of USP1/UAF1: Pilot qHTS (AID 504865); settings: purified USP1/UAF1, Ub-rhodamine cleavage fluorescence; series mostly up to 54.9 µM;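 note: rhodamine fluorescence freed from ubiquitin-rhodamine substrate followed over time; top concentration of the series differs between compounds; % is set by controls: 0 for no effect and ±100 for the full control effect; nearly all actives have a fitted effect of over 35% in size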
Ubiquitin carboxyl-terminal hydrolase 1 (Homo sapiens), sequence (O94782 whole entry, looked up): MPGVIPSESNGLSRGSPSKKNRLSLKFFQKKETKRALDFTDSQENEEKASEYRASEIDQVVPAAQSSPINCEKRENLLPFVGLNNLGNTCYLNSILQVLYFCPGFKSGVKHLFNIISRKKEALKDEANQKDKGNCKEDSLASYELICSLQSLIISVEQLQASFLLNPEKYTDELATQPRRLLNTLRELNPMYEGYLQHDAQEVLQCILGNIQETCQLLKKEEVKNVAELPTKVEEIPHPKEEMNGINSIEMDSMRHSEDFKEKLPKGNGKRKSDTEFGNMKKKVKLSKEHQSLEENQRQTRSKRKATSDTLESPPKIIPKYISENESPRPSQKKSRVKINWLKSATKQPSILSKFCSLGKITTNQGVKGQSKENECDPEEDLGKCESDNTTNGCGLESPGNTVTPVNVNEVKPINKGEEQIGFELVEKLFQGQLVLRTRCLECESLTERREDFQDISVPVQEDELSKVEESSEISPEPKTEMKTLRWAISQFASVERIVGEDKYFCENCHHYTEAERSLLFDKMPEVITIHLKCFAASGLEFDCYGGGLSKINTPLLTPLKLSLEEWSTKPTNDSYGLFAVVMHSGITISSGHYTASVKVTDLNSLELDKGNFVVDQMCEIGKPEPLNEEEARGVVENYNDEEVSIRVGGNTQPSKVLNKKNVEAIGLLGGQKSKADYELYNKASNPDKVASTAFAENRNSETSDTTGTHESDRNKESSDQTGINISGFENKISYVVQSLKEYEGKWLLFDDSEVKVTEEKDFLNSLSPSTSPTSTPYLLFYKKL
Method in brief: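 Enzyme-free wells gave the negative control, while test wells held 1nM USP1/UAF1 preincubated with compound for 15 min at room temperature. Ub-Rho at 150nM final started the reaction, and fluorescence at 480/540 nm was recorded kinetically.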

[14] = Primary qHTS for small molecule stabilizers of the endoplasmic reticulum resident proteome: Secreted ER Calcium Modulated Protein (SERCaMP) assay (AID 1508630); settings: SH-SY5Y GLuc-SERCaMP (Gaussia luciferase released on ER calcium loss) secretion, thapsigargin, luminescence; series mostly up to 38.4 µM; note: % is set by controls: 0 for no effect and ±100 for the full control effect
Method in brief: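 GLuc-SERCaMP-expressing SH-SY5Y cells, pretreated 16 h with compound, are challenged with thapsigargin to empty ER calcium stores; after 4 h, coelenterazine is added directly to the medium and luminescence is imaged.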

[15] = target: Cytochrome P450 2C9 (Homo sapiens) (UniProt P11712); experiment: qHTS Assay for Inhibitors and Substrates of Cytochrome P450 2C9 (AID 883); settings: recombinant CYP2C9, luciferin-H luminescence, 60 min; series mostly up to 57.1 µM; note: % is set by controls: 0 for no effect and ±100 for the full control effect; nearly all actives have a fitted effect of over 60% in size
Cytochrome P450 2C9 (Homo sapiens), sequence (P11712 whole entry, looked up): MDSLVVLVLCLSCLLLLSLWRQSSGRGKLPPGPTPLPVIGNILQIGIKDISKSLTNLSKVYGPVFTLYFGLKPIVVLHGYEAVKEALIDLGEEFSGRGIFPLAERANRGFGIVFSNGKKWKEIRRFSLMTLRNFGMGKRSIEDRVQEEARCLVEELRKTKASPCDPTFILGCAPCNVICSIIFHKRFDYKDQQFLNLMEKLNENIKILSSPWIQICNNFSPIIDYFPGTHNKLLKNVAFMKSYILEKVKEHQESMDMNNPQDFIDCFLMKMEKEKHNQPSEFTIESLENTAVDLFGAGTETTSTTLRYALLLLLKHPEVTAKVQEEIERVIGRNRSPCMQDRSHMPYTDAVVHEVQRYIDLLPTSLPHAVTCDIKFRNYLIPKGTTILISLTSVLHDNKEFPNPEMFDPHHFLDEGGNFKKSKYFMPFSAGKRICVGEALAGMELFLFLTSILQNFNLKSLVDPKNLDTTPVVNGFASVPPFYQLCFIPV
Method in brief: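 Turnover of Luciferin-H (100uM, KM) by 10nM human CYP2C9 was measured over 60 min at 37C with NADPH regeneration; inhibitors and some substrates reduce luminescence. Data normalized to sulphaphenazole 57uM.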

[16] = Confirmation and Secondary Assay for Modulators of Hemoglobin Beta Chain Splicing at IVS2 654 locus (AID 910); settings: HeLa EGFP-654 splicing reporter, GFP fluorescence, 48 h; series mostly up to 38.3 µM;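 note: HeLa cells stably carrying EGFP split by mutant beta-globin IVS2-654 intron; % of control where 0% means no effect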
Method in brief: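 Readout: per-well total peak green fluorescence (488 nm ex, 500–520 nm em) from objects 5–250 µm, reflecting correct splicing of an EGFP-654 reporter. Compounds were applied for 2 days at 37 °C to overnight-plated HeLa EGFP-654 cells; controls were DMSO and 500 nM IVS2-654 PNA.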

[17] = Confirmation and Secondary Assay for Modulators of Hemoglobin Beta Chain Splicing at IVS2 705 locus (AID 930); settings: HeLa EGFP-705 splicing reporter, GFP fluorescence, 48 h; series mostly up to 38.3 µM;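 note: HeLa cells stably expressing the EGFP-705 splicing reporter; GFP fluorescence per well restored by corrected splicing of the IVS2-705 intron in EGFP; % of control where 0% means no effect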
Method in brief: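 Read-out: total peak GFP fluorescence per well (488 nm excitation, 500-520 nm emission) by laser-scanning cytometry. Cells: HeLa EGFP-705 splicing reporter, 2 days compound exposure in Optimem/2% FCS.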

[18] = target: Cytochrome P450 3A4 (Homo sapiens) (UniProt P08684); experiment: qHTS Assay for Inhibitors and Substrates of Cytochrome P450 3A4 (AID 884); settings: recombinant CYP3A4, Luciferin-PPXE luminescence; series mostly up to 57.1 µM; note: potency is the fitted concentration of half-maximal effect; nearly all actives have a fitted effect of over 50% in size
Cytochrome P450 3A4 (Homo sapiens), sequence (P08684 whole entry, looked up): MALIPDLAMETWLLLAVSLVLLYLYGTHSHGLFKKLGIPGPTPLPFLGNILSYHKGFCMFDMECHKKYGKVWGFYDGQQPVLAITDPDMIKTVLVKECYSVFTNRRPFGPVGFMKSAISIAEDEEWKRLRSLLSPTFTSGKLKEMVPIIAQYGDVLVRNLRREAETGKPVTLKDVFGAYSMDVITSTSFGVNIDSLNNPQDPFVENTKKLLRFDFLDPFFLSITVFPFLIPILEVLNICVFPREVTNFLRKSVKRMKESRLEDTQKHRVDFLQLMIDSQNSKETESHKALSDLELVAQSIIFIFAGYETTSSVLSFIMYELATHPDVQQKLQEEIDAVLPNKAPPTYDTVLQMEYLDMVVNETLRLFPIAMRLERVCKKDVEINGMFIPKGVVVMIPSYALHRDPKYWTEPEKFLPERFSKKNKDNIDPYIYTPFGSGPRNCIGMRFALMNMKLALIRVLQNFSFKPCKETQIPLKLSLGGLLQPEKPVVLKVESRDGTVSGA
Method in brief: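 20 nM human CYP3A4 with 25 uM Luciferin-PPXE (at KM) in 200 mM KPO4, preincubated 10 min with compound; NADPH regeneration started a 60 min RT reaction. Luciferin detected by luminescence, normalized to 57 uM ketoconazole as full inhibition.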

[19] = target: Cytochrome P450 3A4 (Homo sapiens) (UniProt P08684); experiment: qHTS Assay for Activators of Cytochrome P450 3A4 (AID 885); settings: recombinant CYP3A4, Luciferin-PPXE luminescence, 60 min; series mostly up to 57.1 µM; note: nearly all actives have a fitted effect of over 65% in size
Method in brief: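 Steps: enzyme/substrate mix dispensed; compound added, 10 min RT; NADPH regeneration solution added, 60 min RT; luciferin detection buffer stops reaction; 20 min later luminescence measured.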

[20] = measured here: cell count channel max response
[21] = measured here: lipid channel max response

CNc1cc(-c2c(C)noc2C)ncn1
inactive: Potency [1] > 11.4 µM | activity change, negative = inhibition [2] 25.4% | activity change, negative = inhibition [4] 3.01% | activity, negative = inhibition [5] 27.1% | Potency [6] > 46 µM | Potency [7] > 46 µM | outcome [8] | Potency [9] | activity change, negative = inhibition [11] 4.96% | Potency [12] | Potency [13] | Potency [14]
27.2%: max response [11, 21]
25.8%: max response [11, 20]
active: Potency [3] 5.01 µM | Potency [10] 3.16 µM

CN(C)Cc1ccccc1-c1cncnc1Nc1ccncc1
17.6%: max response [11, 21]
inactive: Potency [1] > 11.4 µM | activity change, negative = inhibition [2] -25.5% | activity change, negative = inhibition [4] 10.2% | activity, negative = inhibition [5] 5.07% | Potency [6] > 46 µM | outcome [8] | Potency [9] | activity change, negative = inhibition [11] 4.9% | Potency [12] | Potency [13] | Potency [14]
13.6%: max response [11, 20]

CN(C)C(=O)c1ccc(-c2nc(NC3CCNCC3)c3ccccc3n2)cc1
active: Potency [3] 20 µM
14.8%: max response [11, 20]
inactive: Potency [1] > 11.4 µM | activity change, negative = inhibition [2] 7.64% | activity change, negative = inhibition [4] 12.4% | activity, negative = inhibition [5] 11.2% | Potency [6] > 46 µM | Potency [7] > 46 µM | outcome [8] | Potency [9] | activity change, negative = inhibition [15] 46.2% [at 2.29 µM] | activity change, negative = inhibition [11] 4.99% | Potency [12] | Potency [13] | Potency [14]
18.3%: max response [11, 21]

CN1CCN(c2cc(-c3ccc(N(C)C)cc3)ncn2)CC1
7.68%: max response [11, 20]
16.4%: max response [11, 21]
inactive: Potency [1] > 11.4 µM | activity change, negative = inhibition [2] -7.42% | activity change, negative = inhibition [4] -7.21% | activity, negative = inhibition [5] 2.2% | Potency [6] > 46 µM | Potency [7] > 46 µM | outcome [8] | Potency [9] | outcome [16] | outcome [17] | activity change, negative = inhibition [11] 8.21% | Potency [13] | Potency [14]
active: Potency [3] 2.51 µM

COc1cccc(-c2cc(NCc3cccs3)ncn2)c1
25%: max response [11, 21]
10.6%: max response [11, 20]
active: Potency [3] 1.26 µM | Potency [18] 7.94 µM
inactive: Potency [1] > 11.4 µM | activity change, negative = inhibition [2] 3.15% | activity change, negative = inhibition [4] 17% | activity, negative = inhibition [5] -4.26% | Potency [6] > 46 µM | Potency [7] > 46 µM | outcome [8] | Potency [19] | outcome [16] | activation [10] -6.23% | outcome [17] | activity change, negative = inhibition [11] 9.36% | Potency [13] | Potency [14]

CC(=O)NCCNc1nc(-c2ccccc2C(F)(F)F)nc2ccccc12
23%: max response [11, 21]
inactive: Potency [1] > 11.4 µM | activity change, negative = inhibition [2] 3.94% | activity change, negative = inhibition [4] 4.42% | activity, negative = inhibition [5] -7.86% | Potency [6] > 46 µM | Potency [7] > 46 µM | outcome [8] | Potency [9] | Potency [19] | outcome [16] | outcome [17] | activity change, negative = inhibition [11] 9.13% | Potency [13] | Potency [14]
11.9%: max response [11, 20]
active: Potency [3] 15.8 µM
